# AmpC inh detg – qHTS Inhibitors of AmpC Beta-Lactamase (assay with detergent); P00811; AmpC hydrolysis of nitrocefin, absorbance 480 nm, 0.01% Triton; Potency, µM (top dose mostly 114 µM), without a hit: at the top dose activity change, negative = inhibition, hits mostly inhibitors; 370,000 compounds, 0.041% hits;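 note: potency is the fitted concentration of half-maximal effect; 0% = no-compound wells and -100% = no-enzyme wells; nearly all actives have a fitted effect of over 25% in size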
# Target sequence (P00811 whole entry, looked up): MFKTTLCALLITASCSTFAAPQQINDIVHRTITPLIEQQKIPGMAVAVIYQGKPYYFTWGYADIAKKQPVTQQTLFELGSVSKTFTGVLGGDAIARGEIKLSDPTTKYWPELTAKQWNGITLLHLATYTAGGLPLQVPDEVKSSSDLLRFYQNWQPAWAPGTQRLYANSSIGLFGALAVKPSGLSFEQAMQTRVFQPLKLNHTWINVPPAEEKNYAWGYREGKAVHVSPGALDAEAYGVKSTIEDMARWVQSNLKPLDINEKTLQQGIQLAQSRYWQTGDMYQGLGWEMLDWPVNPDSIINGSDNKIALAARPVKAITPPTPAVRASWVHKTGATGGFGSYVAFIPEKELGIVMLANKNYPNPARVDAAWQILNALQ
#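 20 mM phosphate pH 7.0 + 0.01% (detergent screen) or 0.0001% Triton X-100; 5.3 nM AmpC reagent; cpd preinc 15 min RT; nitrocefin (800 uM stock) to start; A480 q20 s × 4 min; Activity was normalised to no-enzyme and no-compound control wells.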
# Shiga inhibitor – A qHTS for Small Molecule Inhibitors of Shiga Toxin; AID 2315, 2010; 290,000 compounds, 9.2% hits; inhibition, % at 38.7 µM; Vero cells, Shiga toxin protein synthesis inhibition reporter; in the data active = inhibition mostly above about 28%, no sharp cut-off; inactive = mostly below about 43%; note: 0% is about no effect
# AMA1 RON2 block – qHTS for Inhibitors of AMA1-RON; Towards Development of Antimalarial Drug Lead: Primary Screen; Plasmodium falciparum AMA1 (3D7) - RON2 peptide interaction; AlphaScreen AMA1-biotinylated RON2 peptide binding; Potency, µM (doses to about 58.2 µM), without a hit: at the top dose activity change, negative = inhibition, usual class: inhibitors; 360,000 compounds, 0.2% hits; AID 720542, 2013;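 note: potency is the fitted concentration of half-maximal effect; 0% = vehicle wells and -100% = peptide control; nearly all actives have a fitted effect of over 45% in size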
#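 AMA1 (3D7) with his tag at 25 nM final met compounds first, then biotinylated RON2 peptide at 25 nM; detection used donor plus acceptor beads, 10 µg/mL apiece, read by AlphaScreen after 30 min at room temperature.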
# SARS PLP yeast – qHTS of Yeast-based Assay for SARS-CoV PLP; S. cerevisiae expressing SARS-CoV PLpro, growth rescue; Potency, µM (titrated, usually from 32.9 µM), for inactives: at the highest dose activity, positive = growth rescue, most hits filed as activators; 330,000 compounds, 0.19% hits; AID 485353, 2010; calls by dose curve; note: potency is the fitted concentration of half-maximal effect; 0% is about no effect; nearly all actives have a fitted effect of over 55% in size
# AmpC no deterg – qHTS Inhibitors of AmpC Beta-Lactamase (assay without detergent); Potency, µM (doses to about 57.1 µM), for the others: at the highest dose activity change, negative = inhibition, usual class: inhibitors; 330,000 compounds, 0.52% hits; AmpC nitrocefin hydrolysis, absorbance 480 nm, 0.0001% Triton; P00811;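 note: potency is the fitted concentration of half-maximal effect; plate controls were no compound for no effect and no enzyme for full effect; nearly all actives have a fitted effect of over 20% in size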
#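 AmpC (5.3 nM in the dispensed reagent) in 20 mM phosphate pH 7.0 with 0.01% (detergent screen) or 0.0001% Triton X-100 was preincubated with compounds for 15 min at room temperature. Nitrocefin was then added from an 800 uM solution, and hydrolysis was followed at 480 nm.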
# CHX counter – Cycloheximide Counterscreen for Small Molecule Inhibitors of Shiga Toxin; cell reporter, cycloheximide protein synthesis inhibition counterscreen; 300,000 compounds, 12% hits; max response, %; in the data active = max response mostly above about 13%, no sharp cut-off; inactive = mostly below about 14%; note: read at 38.3 µM for the half of the compounds with a filed dose; 0% is about no effect
# Active calls of the source: *; ? = inconclusive; / = no result given; [ ] = dose if it differs, or a comment. This excerpt belongs to a sample that is enriched for hits. Unless noted, calls come from the whole dose curve; as a rule, active = well fitted curve in the direction sought with a large enough effect; inconclusive = small, poorly fitted or top-dose-only effect, or another doubt; inactive = no such curve, though single readings can be large; an effect the other way counts as inactive or inconclusive.
SMILES,AmpC inh detg,Shiga inhibitor,AMA1 RON2 block,SARS PLP yeast,AmpC no deterg,CHX counter
Cc1c(C(=O)N2CCc3ccccc3C2)oc2ccc(Br)cc12,-10.2%,/,11.2%,-23.9%,-42.9%,/
CCOC(=O)C(C)Sc1ncc(-c2ccc(Cl)cc2)cn1 (centres undefined),3.7%,-10.6,103.2%,-10.9%,0.8%,12.6*
CCC(=O)Nc1ccccc1C(=O)OCc1ccc(C(=O)c2ccccc2)cc1,4.2%,15.0,7.1%,1.3%,9.6%,25.3*
CC(C)CC(CC(C)C)=NNC(=O)c1ccc2c(c1)OCO2,-4.7%,73.7*,79.1%,-1.0%,-30.4%,51.9*
CN1CCN(C2=Nc3c(Cl)cc(Cl)c4cccc2c34)CC1,1.8%,-10.2,?,-3.5%,158.6%,-1.6
O=c1cc(O)c2c(=O)n(Cc3ccccc3)c3ccccc3c2o1,3.5%,-20.0,-7.8%,-4.4%,-5.7%,1.0
COc1ccc(CCC(=O)N/N=C(\C)c2ccc3c(c2)OCO3)cc1,-3.1%,-12.5,-3.7%,-7.0%,-20.2%,0.8
Cc1ccc(NC(=S)Nc2ccccn2)c(C)c1,-0.6%,81.6*,21.9%,-2.2%,-36.6%,47.6*
CCC(=O)c1ccc(-c2ccccc2)cc1,-7.1%,33.5,34.7%,-3.5%,-22.7%,29.2*
Cc1ccc(NC(=O)CSC2=C(C#N)C(c3ccco3)C3=C(CCCC3=O)N2)cc1 (centres undefined),-4.8%,32.3,-8.8%,2.7%,-9.3%,18.6*
O=C(N/N=C/c1ccc2c(c1)OCO2)c1ccccn1,-9.3%,92.9*,47.9%,-22.0%,-10.7%,39.5*
COc1ccc(N2C(=NC(=O)CCC3CCCC3)SC3CS(=O)(=O)CC32)cc1 (centres undefined),-9.3%,-2.7,9.8%,9.9%,-6.9%,-2.9
COc1ccc(NC(=O)CCCSc2ccccc2)cc1,-6.3%,28.3,3.1%,-3.5%,-16.0%,24.0*
Cc1cc(NC(=O)c2ccccc2Oc2ccccc2)no1,2.6%,-13.9,11.4%,-2.5%,-45.7%,0.5
CN(C)S(=O)(=O)c1cccc(C(=O)NCC2CCCCC2)c1,-5.3%,22.2,-10.2%,-2.8%,14.2%,-0.7
C=C(C)C(=O)Nc1nnc(-c2cccs2)s1,-8.0%,81.4*,17.8%,-15.8%,-38.7%,21.4*
Cc1ccc[n+](CC(=O)c2cc3ccccc3oc2=O)c1,-6.6%,29.5,1.6%,-4.1%,-38.6%,24.6*
COc1cc(S(=O)(=O)NCC2CCCO2)c(OC)cc1Cl (centres undefined),-12.0%,21.3,53.4%,1.3%,-2.5%,1.8
O=C(Nc1cc(C(F)(F)F)ccc1Cl)C(Sc1nnc(-c2cccs2)o1)c1ccccc1 (centres undefined),-4.7%,33.1*,91.8%,-11.2%,-24.9%,14.7*
C/C(=N/NC(=O)c1ccncc1)c1ccccc1,-11.1%,/,0.2%,-1.0%,-7.0%,8.6
COCCNC(C(=O)Nc1ccc(C)cc1[N+](=O)[O-])c1ccccc1 (centres undefined),-10.8%,37.8,1.7%,-6.6%,-2.5%,27.8*
O=C(NCCN1C(=O)CSC1=O)C1CC(=O)N(c2ccccc2)C1 (centres undefined),-16.7%,34.4,0.9%,-14.7%,-9.9%,-5.1
O=S(=O)(Nc1ccc(N2CCCCC2)cc1)c1cccs1,?,59.8*,-9.4%,-0.8%,-55.2%,41.2*
Cc1cc(C(=O)CSc2nc3ccc(Cl)cc3[nH]2)c(C)n1C,-10.9%,15.7,33.4%,-10.8%,-26.5%,8.0
Cc1cc(C)cc(N2C(=O)NC(=O)/C(=C\c3cc(C)n(C)c3C)C2=O)c1,-3.4%,29.1,-0.2%,-0.1%,-2.3%,0.7
SMILES,AmpC inh detg,Shiga inhibitor,AMA1 RON2 block,SARS PLP yeast,AmpC no deterg,CHX counter
Nc1ccc(CCc2nc3ccccc3o2)cc1,1.5%,64.3,0.3%,-5.5%,-20.6%,28.2*
CN(C(=O)CN1C(=O)c2cc(Cl)c(Cl)cc2C1=O)C1CCS(=O)(=O)C1 (centres undefined),-4.8%,/,-3.8%,2.7%,-14.2%,/
O=C(CCN1C(=O)S/C(=C\c2ccccc2)C1=O)Nc1ccc(S(=O)(=O)Nc2nccs2)cc1,-8.8%,-19.1,-8.3%,6.9%,-25.8%,-1.7
O=C(Nc1ccc(Cl)cc1)N[C@H]1CC[C@H](CCn2cc(-c3ccccc3F)nn2)O[C@@H]1CO,/,/,3.4%,/,/,/
O=C(Nc1ccccc1)Nc1ccc2c(c1)CCC2,11.2%,155.7*,-8.6%,-1.1%,-34.9%,81.4*
CC1Sc2ccc(S(=O)(=O)NCCc3ccccc3)cc2NC1=O (centres undefined),-2.9%,-3.9,6.1%,-1.1%,-22.3%,-4.6
Cc1cccc(CSc2nc3ccncc3n2CC(=O)Nc2ccc(C)c(C)c2)c1,-12.9%,29.2,/,-0.9%,3.16µM*,27.3*
Clc1ccc(/C=N/NC(=Nc2ccccc2)c2ccccn2)c(Cl)c1,1.5%,123.6*,-24.4%,0.3%,3.5%,41.3*
Oc1ccc2ccc3[nH]cnc3c2c1,?,74.1*,-8.4%,3.3%,-0.1%,52.9*
Cc1ccc2nc(Cl)c3cc(C(=O)NC4CCCCCC4)sc3c2c1,-14.3%,/,/,/,/,/
Cc1noc(/C=C/N(C)C)c1S(=O)(=O)N(C)CC(=O)NC1CCCCC1,-3.8%,35.9,-6.1%,-3.9%,72.1%,11.7
O=C1C2C3C=CC(C3)C2C(=O)N1CCCCCCN1C(=O)C2C3C=CC(C3)C2C1=O (centres undefined),6.3%,68.1*,-1.1%,-0.1%,-2.5%,48.2*
Cc1cccc(C)c1NC(=O)Cn1c(=O)n(CCCC(=O)NCc2ccco2)c(=O)c2sccc21,-3.3%,12.2,-2.9%,5.0%,14.0%,2.9
CC(C)(C)[C@H]1C=C(C(=O)NCc2nc3ccccc3[nH]2)O[C@@H](OCCCCO)C1,-3.8%,-11.5,-0.1%,-3.4%,99.5%,-2.9
Cc1csc(C(=O)NN)c1N(C)C,3.1%,73.9*,55.8%,-1.4%,-28.9%,32.3*
N/C(=N\N=C\c1cccc([N+](=O)[O-])c1)c1nonc1N,8.4%,75.7*,13.0%,0.8%,-10.4%,49.7*
CCCCC#Cc1ccc2c(c1)COc1c3ccccc3nn1-2,-5.8%,55.5*,-26.9%,2.6%,-32.5%,36.8*
c1ccc2c(c1)OCC(CNCC1COc3ccccc3O1)O2 (centres undefined),?,-2.0,1.8%,-13.0%,-0.4%,-3.6
